NLRP3 yeast inh = NALP3 inhibition in yeast; Yeast reconstituted NLRP3/ASC/caspase-1, beta-gal luminescence, 24 h; inhibition, % at 10 µM; hit rate 0.39% among 330,000; AID 2825;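 active = inhibition of 50% or more; inactive = inhibition below 50%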;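 also: plate controls were induced DMSO wells for no effect and uninduced yeast grown without galactose for full effect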
PfHsp90 yeast 2 = inhibits growth of yeast expressing Plasmodium falciparum Hsp90 | S. cerevisiae expressing PfHsp90, BacTiter-Glo ATP, 48 h; yeast lacking PDR1 and PDR3 efflux regulators | inhibition, % at 9.4 µM | hit rate 0.32% among 310,000 | AID 504621;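 active = every replicate shows inhibition above about 80%, whatever the replicate mean, limit read from the data; inconclusive = mean inhibition reaches the set limit but some replicate falls short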;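 also: 0% = DMSO neutral controls and 100% = 20 µM radicicol positive controls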
tim10-1 inh = growth inhibitors of tim10-1 mutant yeast | AID 463190 | S. cerevisiae tim10-1 ts strain growth, BacTiter-Glo, 24 h | hit rate 2.2% among 330,000 | inhibition, % at 20 µM;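 active = inhibition of at least 40%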;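 also: mutant grown at 25 °C; 0% = DMSO wells with yeast and 100% = wells holding no yeast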
tim23-1 inh = inhibits growth of tim23-1 mutant yeast | inhibition, % at 20 µM | S. cerevisiae tim23-1 growth, BacTiter-Glo luminescence, 24 h | hit rate 1.3% among 330,000;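 active = growth inhibition of the mutant yeast at or above 50%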;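 also: temperature-sensitive mutant grown at 25 °C; plate controls were DMSO-treated mutant yeast for no effect and medium wells lacking yeast for full effect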
TIM10 inh = inhibits growth of TIM10 yeast strain; S. cerevisiae TIM10 strain growth, BacTiter-Glo luminescence, 24 h; inhibition, % at 10 µM; hit rate 1.4% among 330,000; AID 463195;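 active = inhibition of 40% or more at the single tested concentration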;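 also: wild-type TIM10 isogenic control strain grown at permissive 25 °C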
SKKanGAS inh = inhibitors of SKKanGAS S. pyogenes growth in kanamycin (SK-promoter or general growth effect). BacTiter-Glo, 6 h. inhibition, % at 7.5 µM. hit rate 1.3% among 300,000. AID 1662;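 active = mean replicate score, as percent of positive control median, at least 50; inconclusive = mean below 50 but one replicate at or above 50; inactive = mean and every replicate below 50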;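 also: strain carries kanamycin resistance gene driven by streptokinase promoter and grows in 40 µg/ml kanamycin; loss of luminescence reflects streptokinase promoter inhibition or plain growth inhibition; 0% = median of DMSO wells and 100% = positive control at its reference dose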
tim10-1 confirm = tim10-1 yeast growth inhibition, confirmed | shares compounds with tim10-1 inh | S. cerevisiae tim10-1 ts strain growth, BacTiter-Glo, 24 h | inhibition, % at 20 µM | hit rate 56% among 7,400 | AID 463213;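 active = inhibition of yeast growth at or above a set limit in either of two repeat tests at 20 µM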;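 also: tim10-1 mutant grown at permissive 25 °C to find synthetic lethal compounds; 0% = DMSO yeast wells and 100% = medium wells without yeast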
Numbers without * were called inactive; ? = inconclusive; . = no result given. A selection: hits, their analogues and other compounds. The true share with any hit is near 4.6%.

SMILES	NLRP3 yeast inh	PfHsp90 yeast 2	tim10-1 inh	tim23-1 inh	TIM10 inh	SKKanGAS inh	tim10-1 confirm
Cc1ccc(C(=O)N2CCCC(N3CCN(c4cccc(C(F)(F)F)c4)CC3)C2)s1 (centres undefined)	10	-10	42*	35	18	-4	21
Nc1nnn(CC(=O)N/N=C/C=C/c2ccccc2)n1	30	-7	-6	-8	0	10	.
Cn1c(CC(=O)NNC(=O)c2cccnc2)nc2ccccc21	5	13	-4	16	0	.	.
O=S(=O)(c1ccc2nc(-c3ccccc3)[nH]c2c1)N1CCN(c2cccc(Cl)c2)CC1	29	0	15	15	23	4	.
Cc1noc(C)c1C(=O)N1CCC(C(=O)c2ccccc2)CC1	3	-9	-7	17	10	2	.
O=C(N1CCC(n2nc(-c3ccccc3)oc2=O)CC1)C1(c2ccc(Cl)cc2)CC1	22	-18	53*	43	26	4	2
CCN(CC)CCN(C(=O)c1ccc2ccccc2c1)c1nc2ccc(OC)cc2s1	12	7	49*	37	4	4	-2
CON(C)S(=O)(=O)c1cccc(C(=O)N(CC(=O)Nc2ccccc2C(F)(F)F)Cc2ccco2)c1	11	1	7	19	7	.	.
C=CC(=O)N1C/C(=C/c2ccccc2)C(=O)/C(=C\c2ccccc2)C1	.	-18	.	.	.	.	.
CCOP(=O)(OCC)/C(C#N)=C/c1ccc(-c2ccc(F)cc2F)o1	-3	-6	47*	34	9	3	32*
C=CCc1ccccc1Oc1cc(OC)nc(N)n1	1	-8	19	16	0	.	.
Cc1csc2ncnc(N3CCN(C(=S)Nc4ccc(C(F)(F)F)cc4)CC3)c12	18	-21	28	21	23	15	.
O=[N+]([O-])c1cccc2c(N3CCCC3)ccnc12	36	-9	28	19	4	-10	.
CCc1ccccc1NC(=O)CNC(=O)c1cc(C2CC2)nc2c1cnn2C(C)C	6	-9	3	30	-8	.	.
O=C(c1ccccc1)N1CCCCC(Sc2nnc3ccccn23)C1=O (centres undefined)	8	2	-5	2	-11	-4	.
COc1ccc(C(C(=O)NC2CCCC2)N(C(=O)c2csnn2)C2CCCC2)cc1 (centres undefined)	10	10	-1	10	11	-1	.
CCOC(=O)CCNC(=O)N1CCCC(CNS(=O)(=O)c2cccs2)C1 (centres undefined)	13	-21	-4	3	0	-2	.
COc1ccc(CNC(=O)COC(=O)CN2C(=O)C3CC=CCC3C2=O)cc1 (centres undefined)	10	.	-1	13	-5	.	.
COc1ccc(OC)c(-c2csc(NC(=O)C3COc4ccccc4O3)n2)c1 (centres undefined)	32	-19	9	-1	17	21	.
COc1ccc(CCCN2CCC(CN3C(=S)NC[C@@H]3Cc3ccccc3)CC2)cc1OC	.	2	.	.	.	.	.
CC(C)(C)C(=O)Nc1cc(C(F)(F)F)ccc1N1CCOCC1	0	-26	10	3	4	0	.
CCOc1cc(C(=O)N(CC)CC(=O)Nc2c(F)cccc2F)ccc1OCC(=O)N1CCCCC1	4	.	-28	-23	-25	-12	.
O=c1c2ccccc2nc(SCc2ccc([N+](=O)[O-])cc2)n1-c1ccccc1	-4	0	40*	34	26	5	34*
N=C1C(c2nc3ccccc3c(=O)[nH]2)=C(O)CN1CCO	10	-16	22	42	1	1	.
CN(C)c1nc(NCc2ccccc2)nc(N/N=C/c2ccc3c(c2)OCO3)n1	39	-1	41*	39	13	27	25
SMILES	NLRP3 yeast inh	PfHsp90 yeast 2	tim10-1 inh	tim23-1 inh	TIM10 inh	SKKanGAS inh	tim10-1 confirm
C[C@H]1COC(=O)[C@@H](Cc2ccc(F)cc2)C/C=C\C[C@@H](CC(=O)N[C@@H](CO)Cc2ccccc2)C(=O)N1	24	4	8	-4	4	.	.
O=C(NC(NNc1ccc([N+](=O)[O-])cc1)(C(F)(F)F)C(F)(F)F)c1ccc(Cl)cc1	13	-39	64*	37	35	33	51*
c1ccc(-c2cc(-c3nnco3)c3ccccc3n2)nc1	9	.	40*	1	-11	6	25
CCOC(=O)C1CCCN(C2CC(=O)N(c3cccc(C(F)(F)F)c3)C2=O)C1 (centres undefined)	4	120*	56*	33	31	0	42*
CCOC(=O)NNc1ccccc1	6	-14	-32	4	-41	3	.
Cc1cc(C(=O)CSc2nnc(-c3ccc(Cl)cc3)n2CC2CCCO2)c(C)n1C (centres undefined)	-25	3	50*	33	14	-12	35*
Cc1sc(N)nc1C12CC3CC(CC(C3)C1)C2	27	-31	46*	17	20	1	16
c1ccn2cc(C34CC5CC(CC(C5)C3)C4)nc2c1	0	.	53*	49	36	-11	39*
Cc1cccc(NC(=O)Cn2cnc3c(oc4ccccc43)c2=O)c1C	-19	-2	-11	-7	-3	0	.
C=CCn1c(-c2cc3cccc(OC)c3o2)n[nH]c1=S	18	10	44*	42	16	2	19
O=C(Nc1cccc(Cl)c1)N1N=CCC1c1ccccc1 (centres undefined)	15	.	48*	39	26	-13	47*
CC(=O)NC(CCS(C)(=O)=O)C(=O)Nc1cc(Cl)ccc1Cl (centres undefined)	11	11	8	11	-11	1	.
O=C(COC(=O)c1ccc(NS(=O)(=O)c2cccs2)cc1)NCc1ccco1	10	-5	-15	-20	-7	-17	.
CCc1ccc(/C=C2/C(=O)N(C)C(=S)N2CC(=O)OC)s1	8	-7	43*	46	39	-11	44*
COc1ccccc1C(=O)Oc1ccc(C(C)(C)C)cc1	18	6	15	23	21	23	.
CC(C)N(Cc1ccccc1)C(=S)NC1CCCCC1	-3	-5	51*	18	16	-3	26
CCCCN1C(=O)c2ccc(C(=O)Nc3ccccc3N3CCOCC3)cc2C1=O	9	.	43*	-12	19	-5	-4
COc1ccc(N2C(=O)CC(Sc3nnc(-c4ccccc4)o3)C2=O)cc1 (centres undefined)	18	0	53*	41	39	-12	55*
CCOC(=O)c1ccc(N2C(=O)C=CC2=O)cc1	20	130*	82*	23	14	3	92*

High-throughput results: PubChem, several laboratories
